# Laboratory results taken from publication PMC5540273 (PLoS ONE, 2017).
# What was measured:
# Details in all cases: concentration: 1 μM, replicates: in singlicate; n = 1
# [1] = test system: T1, ASK2
# T1 construct: gene MAP3K6
# [2] = test system: AURKA
# [3] = test system: AURKB
# [4] = test system: AURKC
# [5] = test system: AXL
# [6] = test system: T2, BIKE
# T2 construct: gene BMP2K
# [7] = test system: BLK
# [8] = test system: BMPR1A
# [9] = test system: BMPR1B
# [10] = test system: BMPR2
# [11] = test system: BMX
# [12] = test system: BRAF
# [13] = test system: T3, BRK
# T3 construct: gene PTK6
# [14] = test system: BRSK1
# [15] = test system: BRSK2
# [16] = test system: BTK
# [17] = test system: BUB1
# [18] = test system: CAMK1B
# [19] = test system: CAMK1D
# [20] = test system: CAMK1G
# 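Note: KINOMEscan kinase panel screen.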
smiles,measurement,setting,value
O=C(Nc1cccc(-c2nn3ncccc3c2-c2ccnc(Nc3ccccc3)n2)c1)c1c(F)cccc1F [GSK198271],%Inh,[1],6%
same,%Inh,[2],65%
same,%Inh,[3],32%
same,%Inh,[4],64%
same,%Inh,[5],100%
same,%Inh,[6],16%
same,%Inh,[7],97.5%
same,%Inh,[8],0%
same,%Inh,[9],0%
same,%Inh,[10],0%
same,%Inh,[11],89%
same,%Inh,[12],90.9%
same,%Inh,[13],94.5%
same,%Inh,[14],4%
same,%Inh,[15],0%
same,%Inh,[16],99.4%
same,%Inh,[17],32%
same,%Inh,[18],9%
same,%Inh,[19],25%
same,%Inh,[20],11%
COc1cc(Nc2nccc(-c3c(-c4cccc(NC(=O)c5c(F)cccc5F)c4)nn4ccccc34)n2)cc(OC)c1OC [GSK323521],%Inh,[1],4%
same,%Inh,[2],48%
same,%Inh,[3],90.6%
same,%Inh,[4],15%
same,%Inh,[5],80%
same,%Inh,[6],21%
same,%Inh,[7],44%
same,%Inh,[8],0%
same,%Inh,[9],0%
same,%Inh,[10],11%
same,%Inh,[11],7%
same,%Inh,[12],9%
same,%Inh,[13],57%
same,%Inh,[14],8%
same,%Inh,[15],13%
same,%Inh,[16],1%
same,%Inh,[17],3%
same,%Inh,[18],0%
same,%Inh,[19],21%
same,%Inh,[20],31%
Cl.Cl.NCC(NCc1ccc(-c2ccnc3[nH]ccc23)s1)c1ccccc1 (centres unmarked) [GSK1321565],%Inh,[1],0%
same,%Inh,[2],47%
same,%Inh,[3],79%
same,%Inh,[4],97.2%
same,%Inh,[5],95.1%
same,%Inh,[6],100%
same,%Inh,[7],0%
same,%Inh,[8],0%
same,%Inh,[9],0%
same,%Inh,[10],3%
same,%Inh,[11],8%
same,%Inh,[12],0%
same,%Inh,[13],0%
same,%Inh,[14],0%
same,%Inh,[15],0%
same,%Inh,[16],0%
same,%Inh,[17],64%
same,%Inh,[18],59%
same,%Inh,[19],17%
same,%Inh,[20],11%
COc1cc(Nc2nccc(N3CCC(NC(=O)c4cc5ccccc5s4)C3)n2)cc(OC)c1OC (centres unmarked) [GSK1379760],%Inh,[1],100%
same,%Inh,[2],59%
same,%Inh,[3],68%
same,%Inh,[4],86%
same,%Inh,[5],14%
same,%Inh,[6],70%
same,%Inh,[7],100%
same,%Inh,[8],0%
same,%Inh,[9],0%
same,%Inh,[10],13%
same,%Inh,[11],1%
same,%Inh,[12],4%
same,%Inh,[13],11%
same,%Inh,[14],0%
same,%Inh,[15],4%
same,%Inh,[16],67%
same,%Inh,[17],26%
same,%Inh,[18],49%
same,%Inh,[19],14%
same,%Inh,[20],18%
C[C@@H](Oc1cc(-n2cnc3cc(-c4ccnc(NCCS(C)(=O)=O)c4)ccc32)sc1C(N)=O)c1ccccc1Cl [GSK907232],%Inh,[1],7%
same,%Inh,[2],0%
same,%Inh,[3],27%
same,%Inh,[4],65%
same,%Inh,[5],91%
same,%Inh,[6],97.7%
same,%Inh,[7],30%
same,%Inh,[8],21%
same,%Inh,[9],0%
same,%Inh,[10],0%
same,%Inh,[11],23%
same,%Inh,[12],0%
same,%Inh,[13],20%
same,%Inh,[14],55%
same,%Inh,[15],78%
same,%Inh,[16],0%
same,%Inh,[17],31%
same,%Inh,[18],31%
same,%Inh,[19],15%
same,%Inh,[20],13%
COc1cccc(-c2ccc3c(NC(=O)C4CC4)n[nH]c3n2)c1 [SB-710903],%Inh,[1],0%
same,%Inh,[2],0%
same,%Inh,[3],35%
same,%Inh,[4],0%
same,%Inh,[5],0%
same,%Inh,[6],0%
same,%Inh,[7],0%
same,%Inh,[8],0%
same,%Inh,[9],35%
same,%Inh,[10],44%
same,%Inh,[11],0%
same,%Inh,[12],0%
same,%Inh,[13],3%
same,%Inh,[14],8%
same,%Inh,[15],3%
same,%Inh,[16],29%
same,%Inh,[17],82%
same,%Inh,[18],11%
same,%Inh,[19],0%
same,%Inh,[20],0%
COc1cccc(C(=O)Nc2cccc(Oc3ccc4nc(NC(=O)C5CC5)cn4n3)c2)c1,%Inh,[1],0%
same,%Inh,[2],55%
same,%Inh,[3],81%
same,%Inh,[4],74%
same,%Inh,[5],65%
same,%Inh,[6],18%
same,%Inh,[7],95.3%
same,%Inh,[8],10%
same,%Inh,[9],13%
same,%Inh,[10],0%
same,%Inh,[11],77%
same,%Inh,[12],96.5%
same,%Inh,[13],21%
same,%Inh,[14],4%
same,%Inh,[15],0%
same,%Inh,[16],9%
same,%Inh,[17],0%
same,%Inh,[18],0%
same,%Inh,[19],17%
same,%Inh,[20],21%
O=C(Nc1cccc(-c2nn3ccccc3c2-c2ccnc(Nc3cccc(C(F)(F)F)c3)n2)c1)c1c(F)cccc1F [GSK292658],%Inh,[1],2%
same,%Inh,[2],2%
same,%Inh,[3],0%
same,%Inh,[4],49%
same,%Inh,[5],12%
same,%Inh,[6],0%
same,%Inh,[7],94%
same,%Inh,[8],0%
same,%Inh,[9],0%
same,%Inh,[10],22%
same,%Inh,[11],52%
same,%Inh,[12],43%
same,%Inh,[13],41%
same,%Inh,[14],0%
same,%Inh,[15],0%
same,%Inh,[16],50%
same,%Inh,[17],45%
same,%Inh,[18],33%
same,%Inh,[19],0%
same,%Inh,[20],0%
CCn1c(-c2nonc2N)nc2c(C#CC(C)(C)O)ncc(OCCCCN)c21.O=C(O)C(F)(F)F.O=C(O)C(F)(F)F [GSK507274],%Inh,[1],16%
same,%Inh,[2],0%
same,%Inh,[3],38%
same,%Inh,[4],9%
same,%Inh,[5],0%
same,%Inh,[6],26%
same,%Inh,[7],8%
same,%Inh,[8],14%
same,%Inh,[9],0%
same,%Inh,[10],12%
same,%Inh,[11],19%
same,%Inh,[12],8%
same,%Inh,[13],27%
same,%Inh,[14],0%
same,%Inh,[15],0%
same,%Inh,[16],0%
same,%Inh,[17],37%
same,%Inh,[18],0%
same,%Inh,[19],40%
same,%Inh,[20],7%
CC(C)(C)c1ccc2nccc(Nc3cccc(O)c3)c2c1 [GW856795],%Inh,[1],0%
same,%Inh,[2],0%
same,%Inh,[3],33%
same,%Inh,[4],0%
same,%Inh,[5],70%
same,%Inh,[6],0%
same,%Inh,[7],59%
same,%Inh,[8],0%
same,%Inh,[9],44%
same,%Inh,[10],38%
same,%Inh,[11],0%
same,%Inh,[12],41%
same,%Inh,[13],51%
same,%Inh,[14],0%
same,%Inh,[15],11%
same,%Inh,[16],43%
same,%Inh,[17],24%
same,%Inh,[18],68%
same,%Inh,[19],13%
same,%Inh,[20],0%
